This excerpt belongs to a sample that is enriched for hits.
IDE exosite inh: exo-site inhibitors of human IDE, primary screen, biochemical, fluorescence anisotropy, probe displacement | Insulin-degrading enzyme (Homo sapiens), P14735 | purified IDE, FL-6b probe fluorescence polarization; hits give low values | z-score at 20 µM | hit rate 6.3% among 17,000 | AID 1259349, 2017;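 active = z-score of -3 or lower, meaning strong loss of probe binding signal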;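 also: His-tagged human IDE residues 42-1019 made in E. coli with 30 nM FL-6b probe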
Target sequence (P14735 42-1019 limits assumed): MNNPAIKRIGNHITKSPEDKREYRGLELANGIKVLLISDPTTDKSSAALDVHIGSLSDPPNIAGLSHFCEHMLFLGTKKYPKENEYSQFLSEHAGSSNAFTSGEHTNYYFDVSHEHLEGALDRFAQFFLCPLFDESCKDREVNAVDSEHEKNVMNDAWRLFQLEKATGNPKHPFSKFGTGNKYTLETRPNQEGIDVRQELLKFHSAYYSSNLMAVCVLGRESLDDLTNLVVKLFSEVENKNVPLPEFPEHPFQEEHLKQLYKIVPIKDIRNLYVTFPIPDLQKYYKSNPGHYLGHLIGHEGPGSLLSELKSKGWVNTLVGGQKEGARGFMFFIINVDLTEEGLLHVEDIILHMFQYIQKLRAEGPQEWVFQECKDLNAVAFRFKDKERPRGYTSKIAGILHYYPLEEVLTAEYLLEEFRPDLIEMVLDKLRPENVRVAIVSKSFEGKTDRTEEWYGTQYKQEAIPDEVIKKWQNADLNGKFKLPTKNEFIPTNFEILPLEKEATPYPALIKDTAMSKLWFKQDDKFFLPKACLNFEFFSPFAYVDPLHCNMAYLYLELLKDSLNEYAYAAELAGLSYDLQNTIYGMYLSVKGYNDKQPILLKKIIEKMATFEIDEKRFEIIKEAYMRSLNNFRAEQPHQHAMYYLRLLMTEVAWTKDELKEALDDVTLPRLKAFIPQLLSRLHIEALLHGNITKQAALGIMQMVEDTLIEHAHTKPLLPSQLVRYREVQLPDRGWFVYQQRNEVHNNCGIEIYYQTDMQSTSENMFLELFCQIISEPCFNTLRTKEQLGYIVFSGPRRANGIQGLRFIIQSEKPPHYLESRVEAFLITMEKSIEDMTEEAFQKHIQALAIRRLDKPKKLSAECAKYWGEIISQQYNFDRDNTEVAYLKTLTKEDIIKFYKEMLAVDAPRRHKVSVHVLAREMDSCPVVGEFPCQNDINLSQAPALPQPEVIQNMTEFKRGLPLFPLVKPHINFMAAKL
* hit, by the source's call; ! = not confirmed by another sample.

SMILES	IDE exosite inh
COc1cccc(-c2ccc(C3[C@@H]4CN(S(=O)(=O)c5ccccc5C)C[C@H]3N4)cc2)c1 (stereo partly drawn)	-1.58
O=C(C[C@H]1CC[C@H]2[C@@H](COC[C@@H](O)CN2C(=O)Nc2ccc(Cl)cc2)O1)NCC1CCCCC1	0.458
CO[C@H]1CN(C)C(=O)c2cc(NS(C)(=O)=O)ccc2OC[C@H](C)N(C(=O)C2CCOCC2)C[C@@H]1C	-0.242
COc1cccc(NC(=O)N2[C@@H]3CNC[C@H]2C3c2ccc(-c3cccnc3)cc2)c1 (stereo partly drawn)	-0.474
C[C@H](CO)N1C[C@H](C)[C@H](CN(C)Cc2cccnc2)Oc2ncc(-c3ccc(C#N)cc3)cc2C1=O	0.173
O=C(C1CC1)N1CC(=O)N2[C@H](C1)[C@H](c1ccc(C#Cc3cccc(F)c3)cc1)[C@@H]2CO	-6.09*
COc1ccc2c3c([nH]c2c1)[C@@H](CO)N(C(=O)Nc1ccc(F)cc1)CC31CCN(S(=O)(=O)c2cn(C)cn2)CC1	-0.642
COc1ccccc1-c1ccc([C@@H]2[C@@H](C#N)N(C(=O)c3cccnc3)[C@@H]2CO)cc1	-33.8*
COCC#Cc1ccc([C@H]2[C@H]3CN(S(=O)(=O)c4ccccc4C)CCCCN3[C@H]2CO)cc1	5.4
O=C(c1ccncc1)N1CC(=O)N2[C@H](C1)[C@H](c1ccc(-c3ccccc3)cc1)[C@@H]2CO	1.31
C[C@@H]1CN([C@H](C)CO)C(=O)c2cc(NC(=O)CCC(F)(F)F)ccc2O[C@@H](C)CCCCO[C@H]1CN(C)C(=O)c1ccncc1	0.534
COc1ccc(S(=O)(=O)N2[C@@H]3CNC[C@H]2C3c2ccc(-c3ccccc3OC)cc2)cc1 (stereo partly drawn)	-3.63*!
COCC(=O)N1CC(=O)N2[C@@H](CO)[C@H](c3ccc(-c4ccncc4)cc3)[C@@H]2C1	-0.939
CC(C)NC(=O)N1CCCCN2[C@H](CO)[C@@H](c3ccc(C#C[C@H](C)O)cc3)[C@H]2C1	0.0315
COc1cccc(-c2ccc([C@H]3[C@@H](CO)N4CCCCN(C(=O)c5ccc(F)cc5)C[C@H]34)cc2)c1	-3.25*
CCC(=O)N[C@@H]1CC[C@H](CC(=O)NCc2ccccc2F)O[C@@H]1CO	0.952
O=C(C1CCCCC1)N1CC(=O)N2[C@@H](CO)[C@H](c3ccc(C#Cc4cccc(F)c4)cc3)[C@@H]2C1	0.212
COc1ccccc1C#Cc1ccc([C@@H]2[C@@H](CO)N(C(=O)C3CCCCC3)[C@H]2C#N)cc1	-1.7
O=C(Cc1ccccc1)N1CC(=O)N2[C@@H](CO)[C@@H](c3ccc(C#CCc4ccccc4)cc3)[C@@H]2C1	-3.96*
N#C[C@@H]1[C@H](c2ccccc2-c2ccccc2)[C@@H](CO)N1C(=O)Cc1cccnc1	1.59
N#C[C@@H]1[C@@H](c2ccc(-c3cccc(F)c3)cc2)[C@@H](CO)N1S(=O)(=O)c1cccc(F)c1	5.15
N#C[C@@H]1[C@@H](c2ccccc2)[C@@H](CO)N1C(=O)c1cccnc1	6.28
CCC(=O)N1CC[C@@H]2[C@@H](CO)Nc3ccc(C#Cc4ccccc4F)cc3[C@@H]21	0.849
COc1ccc([C@H]2C/C=C\C[C@H](c3ccc(F)cc3)NC(=O)CCC(=O)N2)c(OC)c1	0.733
Cc1ccc(CN2CC(=O)N3[C@@H](CO)[C@H](c4ccc(-c5ccccc5F)cc4)[C@@H]3C2)cc1	-0.507
SMILES	IDE exosite inh
CC(C)NC(=O)N1CCCCN2[C@H](CO)[C@@H](c3ccc(C#Cc4ccccc4F)cc3)[C@@H]2C1	-0.256
O=C(CC1CC1)N1CC(=O)N2[C@H](C1)[C@@H](c1ccc(C#Cc3ccc(F)cc3)cc1)[C@@H]2CO	0.153
Cc1ccc(S(=O)(=O)Nc2ccc3c(c2)C(=O)N([C@H](C)CO)C[C@@H](C)[C@@H](CN(C)S(=O)(=O)c2cccs2)OCCCC[C@H](C)O3)cc1	-0.269
COc1cccc(S(=O)(=O)N2CCCCN3[C@H](CO)[C@@H](c4ccc(-c5ccccc5)cc4)[C@H]3C2)c1	2.54
C[C@@H]1CN([C@@H](C)CO)C(=O)c2cc(N(C)C)ccc2O[C@@H](C)CCCCO[C@@H]1CN(C)S(=O)(=O)c1cn(C)cn1	0.587
CO[C@H]1CN(C)C(=O)c2ccc(NS(=O)(=O)c3ccc(C)cc3)cc2OC[C@H](C)N(C)C[C@@H]1C	1.08
COCC(=O)Nc1ccc2c(c1)C(=O)N(C)[C@@H]1CC[C@H](CC(=O)NCCCN(C)C)O[C@H]1CO2	-3.32*
COc1ccccc1-c1ccc([C@H]2[C@@H](CO)N3CCCCN(Cc4ccncc4)C[C@@H]23)cc1	-4.59*
Cc1ccc(-c2ccc([C@@H]3[C@H](CO)N4C(=O)CN(C(=O)c5ccncc5)C[C@@H]34)cc2)cc1	1.83
O=C(Nc1ccc2c(c1)[C@@H]1C[C@H](CC(=O)N3CCc4ccccc4C3)O[C@@H](CO)[C@@H]1O2)c1ccc2c(c1)OCO2	1.21
COc1ccc(-c2ccc(C3[C@@H]4CN(S(=O)(=O)c5ccccc5C)C[C@H]3N4)cc2)cc1 (stereo partly drawn)	-0.842
COC(=O)c1ccc(CN2CC(=O)N3[C@H](CO)[C@H](c4ccc(-c5cccnc5)cc4)[C@@H]3C2)cc1	-0.103
COc1cccc(-c2ccc([C@@H]3[C@H]4CN(S(=O)(=O)c5cccs5)CCCCN4[C@H]3CO)cc2)c1	4.17
